# Data: PubChem BioAssay
# The source made the active and inactive calls.
# Key:
# [1] = small molecules captured by biotinylated probe aFSTL3 – biochemical, small-molecule microarray, fluorescence 635/667, stem cell growth factor project, primary screen (AID 1064); settings: higher = more signal;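 note: measures binding of the biotinylated anti-FSTL3 antibody to printed compounds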
# [2] = binders from COS7 lysate, DM2A8 probe, primary screen, torsin A project, cell lysate, small-molecule microarray, fluorescence 635/667 (AID 1065); settings: higher = more signal, COS7 lysate expressing mutant human TOR1A
# [3] = small molecules captured by biotinylated probe aFGF2 – biochemical, small-molecule microarray, fluorescence 635/667, stem cell growth factor project, primary screen (AID 1067); settings: higher = more signal;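 note: measures binding of biotinylated aFGF2 protein to printed compounds on slides; z-score merges feature fluorescence and signal-to-noise across triplicate slides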
# [4] = small molecules captured by biotinylated probe aFGF10 – biochemical, small-molecule microarray, fluorescence 635/667, stem cell growth factor project, primary screen (AID 1071); settings: higher = more signal;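 note: score merges 667 nm spot intensity and signal to noise from triplicate slides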
# [5] = target: Neurogenic locus notch homolog protein 2 (Homo sapiens) (UniProt Q04721); test: small molecules binding Notch2 protein – biochemical, small-molecule microarray, 635 nm fluorescence, stem cell growth factors, primary screen (AID 1073); settings: higher = more signal
# Chain of Neurogenic locus notch homolog protein 2 (Homo sapiens) (Q04721 whole entry, looked up, canonical isoform): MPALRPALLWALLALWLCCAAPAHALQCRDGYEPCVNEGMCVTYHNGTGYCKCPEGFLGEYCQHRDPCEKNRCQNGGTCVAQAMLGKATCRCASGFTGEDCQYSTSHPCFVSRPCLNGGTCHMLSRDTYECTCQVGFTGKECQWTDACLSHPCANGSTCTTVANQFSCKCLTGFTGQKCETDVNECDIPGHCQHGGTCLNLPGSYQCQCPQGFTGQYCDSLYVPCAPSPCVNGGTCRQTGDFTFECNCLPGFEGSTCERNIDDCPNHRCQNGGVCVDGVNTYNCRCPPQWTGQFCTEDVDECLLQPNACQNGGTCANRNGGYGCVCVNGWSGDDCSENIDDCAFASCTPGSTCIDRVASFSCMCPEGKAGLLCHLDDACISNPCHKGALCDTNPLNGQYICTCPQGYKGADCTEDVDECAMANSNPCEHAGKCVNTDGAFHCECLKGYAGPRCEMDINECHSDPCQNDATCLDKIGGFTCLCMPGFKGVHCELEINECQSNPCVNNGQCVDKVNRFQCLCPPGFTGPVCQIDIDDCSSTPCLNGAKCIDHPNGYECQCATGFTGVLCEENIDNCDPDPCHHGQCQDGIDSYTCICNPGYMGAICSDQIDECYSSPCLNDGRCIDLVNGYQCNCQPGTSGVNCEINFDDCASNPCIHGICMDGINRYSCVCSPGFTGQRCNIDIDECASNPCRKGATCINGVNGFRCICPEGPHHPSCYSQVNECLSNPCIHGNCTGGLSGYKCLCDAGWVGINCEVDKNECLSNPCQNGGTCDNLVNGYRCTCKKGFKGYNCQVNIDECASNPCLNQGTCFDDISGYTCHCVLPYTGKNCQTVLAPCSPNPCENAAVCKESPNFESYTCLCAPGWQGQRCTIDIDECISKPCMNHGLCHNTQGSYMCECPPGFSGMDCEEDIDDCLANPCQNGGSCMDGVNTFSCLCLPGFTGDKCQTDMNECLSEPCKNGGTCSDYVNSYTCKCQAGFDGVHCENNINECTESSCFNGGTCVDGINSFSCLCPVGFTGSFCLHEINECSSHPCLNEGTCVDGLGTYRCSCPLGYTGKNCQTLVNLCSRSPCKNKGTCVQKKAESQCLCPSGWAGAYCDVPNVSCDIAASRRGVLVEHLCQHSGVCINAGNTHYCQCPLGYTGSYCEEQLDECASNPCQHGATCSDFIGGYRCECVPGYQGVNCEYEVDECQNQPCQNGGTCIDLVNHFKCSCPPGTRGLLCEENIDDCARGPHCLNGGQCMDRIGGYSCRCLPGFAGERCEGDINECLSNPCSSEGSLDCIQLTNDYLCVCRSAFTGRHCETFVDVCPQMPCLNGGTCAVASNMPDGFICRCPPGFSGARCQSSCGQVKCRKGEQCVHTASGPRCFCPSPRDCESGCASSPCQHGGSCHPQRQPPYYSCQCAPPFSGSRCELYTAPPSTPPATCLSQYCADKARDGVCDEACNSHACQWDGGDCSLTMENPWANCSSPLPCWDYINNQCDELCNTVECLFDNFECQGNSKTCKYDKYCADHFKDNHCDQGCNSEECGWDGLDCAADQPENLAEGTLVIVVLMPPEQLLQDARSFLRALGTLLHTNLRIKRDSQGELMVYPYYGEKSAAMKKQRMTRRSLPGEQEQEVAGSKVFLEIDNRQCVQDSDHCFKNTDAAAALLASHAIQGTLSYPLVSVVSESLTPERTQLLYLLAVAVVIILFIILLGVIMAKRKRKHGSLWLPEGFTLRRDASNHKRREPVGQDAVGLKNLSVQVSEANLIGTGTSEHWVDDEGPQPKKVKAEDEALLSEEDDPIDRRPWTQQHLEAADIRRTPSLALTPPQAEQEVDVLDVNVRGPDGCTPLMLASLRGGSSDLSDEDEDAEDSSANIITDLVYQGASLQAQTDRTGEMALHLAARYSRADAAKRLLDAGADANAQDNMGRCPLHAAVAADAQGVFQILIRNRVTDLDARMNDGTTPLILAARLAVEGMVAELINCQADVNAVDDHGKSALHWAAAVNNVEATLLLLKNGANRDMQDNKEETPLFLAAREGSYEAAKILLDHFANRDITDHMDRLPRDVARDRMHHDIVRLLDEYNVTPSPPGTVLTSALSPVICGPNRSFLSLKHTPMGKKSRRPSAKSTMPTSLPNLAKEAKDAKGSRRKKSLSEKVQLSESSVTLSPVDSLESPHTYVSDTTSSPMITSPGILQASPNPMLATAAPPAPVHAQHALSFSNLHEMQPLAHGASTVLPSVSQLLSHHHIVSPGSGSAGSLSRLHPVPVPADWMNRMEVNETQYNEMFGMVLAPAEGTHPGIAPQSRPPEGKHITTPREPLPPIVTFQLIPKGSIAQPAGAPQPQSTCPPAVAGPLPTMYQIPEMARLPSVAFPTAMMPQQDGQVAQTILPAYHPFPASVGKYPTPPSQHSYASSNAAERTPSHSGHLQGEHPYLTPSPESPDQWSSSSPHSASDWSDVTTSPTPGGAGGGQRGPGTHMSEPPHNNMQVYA
# [6] = target: Pro-neuregulin-1, membrane-bound isoform (Homo sapiens) (UniProt Q02297); test: small molecules binding neuregulin-1 protein – biochemical, small-molecule microarray, fluorescence 635/667, psychiatric disease protein project, primary screen (AID 1075); settings: NRG1 binding, 635 nm fluorescence, higher = more signal;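 note: score combines 667 nm spot fluorescence with signal to noise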
# Chain of Pro-neuregulin-1, membrane-bound isoform (Homo sapiens) (Q02297 whole entry, looked up, the tested form may be a part, canonical isoform): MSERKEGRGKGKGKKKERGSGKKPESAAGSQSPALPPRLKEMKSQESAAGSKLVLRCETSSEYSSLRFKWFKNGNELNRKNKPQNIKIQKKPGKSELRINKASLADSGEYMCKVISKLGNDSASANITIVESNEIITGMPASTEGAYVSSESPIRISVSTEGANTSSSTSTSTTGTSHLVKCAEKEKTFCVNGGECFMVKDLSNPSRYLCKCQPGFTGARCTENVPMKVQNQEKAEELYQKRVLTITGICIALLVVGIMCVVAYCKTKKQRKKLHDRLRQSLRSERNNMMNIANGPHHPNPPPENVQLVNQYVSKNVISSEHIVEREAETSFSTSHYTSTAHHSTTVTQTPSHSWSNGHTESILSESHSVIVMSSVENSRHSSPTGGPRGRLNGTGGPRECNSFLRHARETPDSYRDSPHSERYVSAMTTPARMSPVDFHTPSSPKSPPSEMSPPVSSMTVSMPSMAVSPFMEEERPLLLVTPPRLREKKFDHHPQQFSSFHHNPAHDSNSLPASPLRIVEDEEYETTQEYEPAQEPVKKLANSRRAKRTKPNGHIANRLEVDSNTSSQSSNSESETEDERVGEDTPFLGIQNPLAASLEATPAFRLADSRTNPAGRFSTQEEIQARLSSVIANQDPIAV
# [7] = system: Neuregulin-1 EGF-like domain; test: small molecules binding NRG1 EGF domain – biochemical, small-molecule microarray, 635 nm fluorescence, primary screen (AID 1081); settings: higher = more signal;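 note: binding of the protein to compounds printed on small-molecule microarray slides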
# [8] = FRG1 expression reporter modulators in myotubes – cell-based, C2C12 myotubes, firefly/Renilla luciferase, luminescence, FRG1 inhibition for FSHD, primary screen (AID 1084); settings: FRG1 promoter luciferase, higher = more signal, called active from +8 up or from −8 down
# [9] = small molecules captured by biotinylated probe aFST – biochemical, small-molecule microarray, fluorescence 635/667, stem cell growth factor project, primary screen (AID 1086); settings: higher = more signal;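 note: score merges 667 nm fluorescence with signal-to-noise of each printed compound spot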
# [10] = binders of probe aHhip on microarray, primary screen, stem cell growth factor project, biochemical, small-molecule microarray, fluorescence 635/667 (AID 1087); settings: higher = more signal;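 note: score merges spot fluorescence at 667nm with spot signal to noise ratio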
SMILES,composite z-score [1],composite z-score [2],composite z-score [3],composite z-score [4],composite z-score [5],composite z-score [6],composite z-score [7],z-score [8],composite z-score [9],composite z-score [10]
COCCOC(=O)N1C(=O)[C@@]2(c3cc(C#CC4(O)CCCCCC4)ccc31)[C@H](C(=O)Nc1nc3ccccc3s1)[C@H]1C(=O)O[C@H](c3ccccc3)[C@H](c3ccccc3)N1[C@@H]2c1ccc(OCCO)cc1,-0.568,0.392,-0.083,0.797,1.07,0.727,1.15,4.24 (inactive),0.277,0.0749
COC(=O)c1c2oc(c1C(=O)OC)C(=O)N[C@@H](C(C)C)Cn1cc(nn1)C1(CCCCC1)NC(=O)N[C@H](CO)CC2,-0.458,0.104,-0.124,0.471,-0.178,0.356,0.859,-0.965 (inactive),-0.0464,0.0881
OB1C=CCC(CCc2ccccc2)O1 (stereo not given),0.0393,-0.334,-0.0883,-0.254,-0.809,-0.995,-0.989,-0.209 (inactive),-0.393,-0.132
COCCOC(=O)N1C(=O)[C@@]2(c3ccccc31)[C@H](c1ccc(OCCO)cc1)N1[C@H](c3ccccc3)[C@H](c3ccccc3)OC(=O)[C@H]1[C@@H]2C(=O)N1CCc2cc(OC)c(OC)cc2C1,-0.128,0.974,0.123,1.15,1.33,1.29,1.28,-1.82 (inactive),0.799,0.176
NC(=O)NCC#Cc1ccc2c(c1)[C@]1(C(=O)N2)[C@H](C(=O)O)[C@H]2C(=O)O[C@H](c3ccccc3)[C@H](c3ccccc3)N2[C@@H]1c1ccc(O)cc1,2.62,-0.0893,-0.0098,-0.135,0.053,0.441,-0.293,1.5 (inactive),1.83,0.182
CC[C@@H]1C=C(C(=O)O)[C@H](c2cccc3ccccc23)N1S(=O)(=O)c1ccc(C)cc1,-0.0805,-0.26,-0.0162,0.184,0.709,1.94,0.573,-3.41 (inactive),0.279,-0.0645
COCCOC(=O)N1C(=O)[C@@]2(c3ccccc31)[C@H](C(N)=O)[C@H]1C(=O)O[C@H](c3ccccc3)[C@H](c3ccccc3)N1[C@@H]2c1ccc(O)cc1,0.0458,0.209,0.0709,0.166,-0.248,1.32,1.24,-0.939 (inactive),-0.404,0.0215
O=C1C2C=CC(C(O)c3cc(C(F)(F)F)cc(C(F)(F)F)c3)N(Nc3ccccc3)C2C(=O)N1c1ccccc1 (stereo not given),0.281,1.2,-0.0064,0.35,0.649,1.8,1.12,0.995 (inactive),0.664,-0.0994
COCC(=C=CC[C@H](O)c1cccc(OCCO)c1)CCO,-0.44,-0.625,-0.0347,0.242,-0.137,1.12,0.711,1.02 (inactive),0.235,-0.0645
C=CC1c2cc(O)c(OC)cc2CCN1Cc1cccc(OC(F)(F)F)c1 (stereo not given),0.335,-0.145,-0.103,-0.605,-0.137,1.59,1.1,0.385 (inactive),-0.108,-0.268
COC(=O)c1c(CC[C@@H](CO)NC(=O)N[C@@H](Cc2ccccc2)Cn2cc(-c3ccccn3)nn2)oc(C(=O)N2CCOCC2)c1C(=O)OC,-0.39,-0.451,-0.0348,0.218,0.303,-0.0149,0.734,0.183 (inactive),0.128,-0.356
C=CCNC(=O)[C@@H]1[C@H]2C(=O)O[C@H](c3ccccc3)[C@H](c3ccccc3)N2[C@H](c2ccc(OCCO)cc2)[C@@]12C(=O)N(C(=O)OCCOC)c1ccc(C#CCNC(N)=O)cc12,0.204,0.672,-0.0502,0.399,1.25,0.748,1.1,0.635 (inactive),0.798,-0.0994
COc1ccc([Si](C)(C)[C@@H]2[C@@H](CCn3cc(CCO)nn3)O[C@]3(C(=O)N(Cc4cccc(N5C(=O)c6cccc7cccc5c67)c4)c4ccccc43)[C@H]2C)cc1,-0.429,-0.179,-0.103,0.359,0.275,0.98,1.04,-1.56 (inactive),0.525,-0.189
O=C1NC(=O)C2C1C=CC(C(O)c1ccc(-c3ccccc3)s1)N2Nc1ccc(Cl)cc1Cl (stereo not given),0.0065,0.285,0.107,0.297,1.21,1.48,0.706,2.38 (inactive),1.16,-0.0645
Cc1ccc(S[C@]2(C(=O)O)CC(=O)N(C(C)C)[C@@H]2c2ccc(CO)cc2)cc1,0.125,0.552,-0.172,-0.0563,-0.445,-0.226,0.751,-0.175 (inactive),-0.735,-0.189
O=C1O[C@@H](c2ccccc2)[C@@H](c2ccccc2)N2[C@@H](c3ccc(OCCO)cc3)[C@]3(C(=O)Nc4ccc(C#CC5=CCCCC5)cc43)[C@@H](C(=O)N3CCCCCCC3)[C@H]12,3.69,1.51,0.753,0.867,1.49,1.38,1.26,1.75 (inactive),3.12,0.354
